The record followed here is PubChem BioAssay AID1051 (The Scripps Research Institute Molecular Screening Center, 2008).

The whole screen tested about 99,000 compounds, of which about 340 (0.34%) were called active. The list comes from a sample in which actives are over-represented; it also holds similar structures and randomly drawn compounds. Unmarked numbers belong to inactive results. Rule as the data show it: active = TR-FRET ratio above about 2300; inactive = the rest.

A short description of this assay: signal artefacts in PPARgamma/SRC-1 readout – biochemical, TR-FRET emission ratio, artefact control for PPARgamma SRC-1 recruitment agonists, primary screen (AID 1051). The settings on record: TR-FRET detection artefact counter-screen, at 8 µM, stronger effect = higher value.
Consider `CC(C)OC(=O)CN1CCN(c2ccc(Cl)cc2)CC1`, for which the TR-FRET ratio was 1890.

Consider `C=CCn1c(=NC(=O)c2ccc(S(=O)(=O)N3CCCC3)cc2)sc2cc(NC(C)=O)ccc21`, for which the TR-FRET ratio is 1920.

As for `Cc1cccc(NC(=O)c2ccc3ccccc3n2)n1`, the TR-FRET ratio was 2320 (active).

In the case of `CCC(C)NC(=O)/C=C/c1ccc(S(=O)(=O)NCc2ccco2)cc1` (centres undefined), the TR-FRET ratio is 1910.

Turning to `CC(NC(=O)COC(=O)c1ccc2c(c1)OCO2)c1ccccc1` (centres undefined), the TR-FRET ratio is 1700.

For the compound `Cc1sc2nc(CC(N)=O)[nH]c(=O)c2c1-c1ccccc1`, the TR-FRET ratio was 1690.

On to `COC(=O)c1ccc(CN2CCN(CCCc3ccccc3)C(CCO)C2)cc1` (centres undefined), for which the TR-FRET ratio was 1770.

For the compound `CNc1nccc(-c2ccc(Cl)cc2)c1C#N`, the TR-FRET ratio was 1880.

On to `O=C(CO/N=C/c1ccccc1OC(F)F)NC1CCCC1`, for which the TR-FRET ratio is 2060.

With `O=C(COC(=O)/C=C/c1cccc(Cl)c1)NCCc1ccccc1`, the TR-FRET ratio was 1750.

With `Cc1nc2ccccc2c(C)c1C(=O)c1ccc(F)cc1`, the TR-FRET ratio was 1400.

In the case of `CCN(CC)P(=O)(Nc1ccc(SC(F)F)cc1)c1ccc(N(C)C)cc1NC(=O)c1ccco1` (centres undefined), the TR-FRET ratio was 1800.

In the case of `CCc1ccccc1N1C(=O)C2C3CC(=O)C(c4ccccc43)C2C1=O` (centres undefined), the TR-FRET ratio was 1650.

Consider `CN(C(=O)CSc1nncc2ccccc12)C1CCCCC1`, for which the TR-FRET ratio was 1810.

Turning to `CCOC(=O)Cc1csc(NC(=O)COc2ccc3c(C)cc(=O)oc3c2)n1`, the TR-FRET ratio was 2450 (active).

On to `N#Cc1c(-c2ccc(Cl)cc2)c2c([nH]c1=S)CCCC2`, for which the TR-FRET ratio is 2380 (active).

With `O=C(NCc1cccs1)c1cc(-c2ccccn2)nc2ccc(Br)cc12`, the TR-FRET ratio was 2520 (active).

`Cc1ccc(-c2cn3cc([N+](=O)[O-])ccc3n2)cc1`: the TR-FRET ratio is 1970.

For `CCOc1c(CNCc2ccc(C(=O)O)cc2)cccc1OC`, the TR-FRET ratio is 1910.

In the case of `O=S(=O)(Nc1cc(S(=O)(=O)N2CCOCC2)ccc1N1CCCC1)c1cccs1`, the TR-FRET ratio is 1650.

Regarding `CCn1c(COc2ccccc2)nnc1SCC(=O)NCc1ccco1`, the TR-FRET ratio is 1770.

As for `CN(NC(=O)C1CC(=O)N(c2ccccc2)C1)C1=NS(=O)(=O)c2ccccc21` (centres undefined), the TR-FRET ratio was 1810.

Consider `COc1cccc(NC(=S)NCc2ccccn2)c1`, for which the TR-FRET ratio is 1990.

On to `Cc1ccc(NC(=S)N(CCN2CCCCC2)Cc2ccco2)cc1C`, for which the TR-FRET ratio was 1560.

With `S=c1[nH]nc(-c2ccccc2)n1/N=C/c1c[nH]c2ccccc12`, the TR-FRET ratio is 1810.

On to `COc1ccc(OCCCC(=O)Nc2nnc(C3CCCO3)s2)cc1` (centres undefined), for which the TR-FRET ratio is 1980.

On to `Cc1ccc(Sc2ccncc2S(N)(=O)=O)cc1`, for which the TR-FRET ratio is 1560.

With `COC(=O)c1onc(-c2c(OC)cc(OC)cc2OC)c1C(=O)OC`, the TR-FRET ratio is 1640.

With `Clc1cccc(-c2nc(NCC3CCCO3)c3ccccc3n2)c1` (centres undefined), the TR-FRET ratio is 1630.

Regarding `COCC(C)NC(=O)CSc1nc2nn(-c3ccccc3)c(=O)c-2c2n1CCCCC2` (centres undefined), the TR-FRET ratio was 1600.

In the case of `COc1ccc(-n2nnnc2SCC(=O)NCc2cccs2)cc1`, the TR-FRET ratio was 1830.

Turning to `CCc1[nH]nc(C(=O)N2CCCC(CNS(=O)(=O)c3cccs3)C2)c1C` (centres undefined), the TR-FRET ratio is 1580.

Take `Cc1cc(CNCc2c(C(=O)N(C)Cc3ccccc3)nc3ccccn23)nn1C`: the TR-FRET ratio is 1760.

On to `CCOC(=O)c1sc(-c2cccc([N+](=O)[O-])c2)cc1N`, for which the TR-FRET ratio was 1540.

Take `O=C(/C=C\c1ccc2c(c1)OCO2)NC1(C(=O)Nc2ccc3c(c2)OCCO3)CCCCC1`: the TR-FRET ratio was 1600.

`N#Cc1ccc(C(=O)Nc2nc(-c3cccs3)c(C(=O)C(F)(F)F)s2)cc1`: the TR-FRET ratio is 2000.

With `O=C(Nc1ccccc1)N1CCN(C(=O)Nc2ccccc2)CC1`, the TR-FRET ratio was 1700.

Turning to `CCOC(=O)Cc1csc(NC(=O)CSc2ccc(Br)cc2)n1`, the TR-FRET ratio was 1780.

Turning to `CCN(CC)c1ccc(C(=O)c2cnc(/N=C/N(C)C)s2)cc1`, the TR-FRET ratio is 1790.

Turning to `CCN1CCN(CC(=O)c2cc(OC)c(OC)c(OC)c2)CC1`, the TR-FRET ratio was 1990.

Take `CNc1[nH]ncc1[N+](=O)[O-]`: the TR-FRET ratio was 1620.

`O=C(CO/N=C/c1ccc(OC(F)F)cc1)NCc1ccc(F)cc1`: the TR-FRET ratio was 1970.

As for `CSc1ccc(/C=N/N2CCN(Cc3ccccc3Cl)CC2)cc1`, the TR-FRET ratio was 1700.

As for `COc1ccc(S(=O)(=O)N(C)C)cc1NC(=O)CSc1ncccn1`, the TR-FRET ratio is 1990.

`Cc1ccc(S(=O)(=O)NCCC(=O)Nc2ccc(C)c(Cl)c2)cc1C`: the TR-FRET ratio is 1870.

As for `CC(=O)c1cccc(CN2CCC(CO)(Cc3ccccc3)CC2)c1`, the TR-FRET ratio is 1590.

As to `CC(OC(=O)c1ccc2ccccc2n1)C(=O)c1ccccc1` (centres undefined), the TR-FRET ratio was 1760.

As to `COc1cccc(NC(=S)NC(=O)c2c(Cl)c(C)nn2C)c1`, the TR-FRET ratio is 2600 (active).

Regarding `CS/C(=C\[N+](=O)[O-])Nc1ccc(C)cc1`, the TR-FRET ratio was 1980.

As for `O=C(CCc1ccc(S(=O)(=O)N2CCOCC2)cc1)NN=C1CCCCCCC1`, the TR-FRET ratio was 1980.

For the compound `CCN(CC)S(=O)(=O)c1ccc(Cl)c(NC(=O)c2ccncc2)c1`, the TR-FRET ratio is 1750.

Consider `COc1cccc(NC(=O)c2ccc(S(=O)(=O)N(C)C)cc2)c1`, for which the TR-FRET ratio is 1680.

For `COc1ccc(N2CCN(CCCNC(=O)C3CCN(S(=O)(=O)N4CCOCC4)CC3)CC2)cc1`, the TR-FRET ratio is 1660.

For `CCSC1=NCCN1C(=O)c1ccc(S(=O)(=O)N(CC)CC)cc1`, the TR-FRET ratio was 1800.

Regarding `COc1ccc(C)cc1NC(=S)Nc1ccccc1SC`, the TR-FRET ratio was 1550.

With `Cc1nn(C)c(C)c1S(=O)(=O)N1CCC(CO)(Cc2ccc(Cl)cc2)CC1`, the TR-FRET ratio is 1980.

As for `COC(=O)c1c(C)[nH]c(C)c1-c1ccc([N+](=O)[O-])cc1`, the TR-FRET ratio is 1710.

As for `Cc1ccc(NS(=O)(=O)c2cccs2)cc1S(=O)(=O)N1CCCCCC1`, the TR-FRET ratio was 2400 (active).

On to `CSc1nc2ccccc2c(=O)n1Cc1ccc(F)cc1`, for which the TR-FRET ratio was 1720.

As for `CN1CCN(S(=O)(=O)c2cccc(C(=O)N3CCc4ccccc43)c2)CC1`, the TR-FRET ratio was 1760.

`CCN(C(=O)COc1cccnc1[N+](=O)[O-])C1CCS(=O)(=O)C1` (centres undefined): the TR-FRET ratio was 1750.

Turning to `COc1ccc(OCC(=O)Nc2nnc(-c3ccco3)s2)cc1`, the TR-FRET ratio is 2500 (active).

Consider `Cc1cc(C)cc(C(=O)N(CCc2ccccc2)C2=CC3CCC(C2)N3C)c1` (centres undefined), for which the TR-FRET ratio was 1720.

`O=C(N/N=C/c1ccc([N+](=O)[O-])o1)c1cccc(S(=O)(=O)N2CCOCC2)c1`: the TR-FRET ratio was 2000.

On to `Cc1coc(C)c1C(=O)CC1(O)C(=O)N(C)c2ccc(Cl)cc21` (centres undefined), for which the TR-FRET ratio is 1870.

With `CCC(CC)C(=O)N1CCN(c2cccc(C)c2C)CC1`, the TR-FRET ratio is 1600.

For the compound `Cn1cc(CCC(=O)N2CCCC(C(=O)c3ccc(C(C)(C)C)cc3)C2)cn1` (centres undefined), the TR-FRET ratio is 2020.

In the case of `COc1ccnc(Oc2ccccc2)n1`, the TR-FRET ratio was 1760.

With `C/C(=N/O)c1ccc(N2C(=O)C3C4C=CC(C3C2=O)C2C3C(=O)N(c5ccc(/C(C)=N/O)cc5)C(=O)C3C42)cc1` (centres undefined), the TR-FRET ratio is 1760.

As for `O=C(NNC1=C(C(=O)C(F)(F)F)CCC1)c1ccncc1`, the TR-FRET ratio is 1980.

Turning to `O=C(Nc1cccnc1)c1ccc(Cl)cc1[N+](=O)[O-]`, the TR-FRET ratio was 2040.

For the compound `COc1ccc(/C=C(\C#N)C(=O)ONC2=NCCCCC2)cc1`, the TR-FRET ratio is 1820.

As for `O=C(NCCCNc1ccc([N+](=O)[O-])cc1Cl)c1ccccc1F`, the TR-FRET ratio was 1920.

Take `Cc1nc(N2CCOCC2)c2c(C)c(C(=O)Nc3ccc(C(F)(F)F)cc3)sc2n1`: the TR-FRET ratio was 1820.

`CC(=O)N(CCCN(C)C)c1nc2ccc(C)cc2s1`: the TR-FRET ratio was 2080.

Regarding `CCc1ccc(CN(C)C(=O)CCc2nnc(-c3ccc(-c4ccccc4)cc3)o2)nc1`, the TR-FRET ratio was 1540.

As for `Cc1ccnc(NS(=O)(=O)c2ccc(NC(=O)c3ccc(S(=O)(=O)N(C)C)cc3)cc2)n1`, the TR-FRET ratio was 1700.

For `O=c1c2ccccc2c(-c2ccccc2)nn1Cc1ccccc1`, the TR-FRET ratio was 1740.

Regarding `CC1(C)C(C=C(Cl)Cl)C1C(=O)N(Cc1ccc(Cl)cc1)C1CCS(=O)(=O)C1` (centres undefined), the TR-FRET ratio was 1570.

`CCOc1ccc(N(CC(=O)NCCc2ccc(OC)cc2)S(C)(=O)=O)cc1`: the TR-FRET ratio is 1790.

As to `Cc1nc(N2CCC(C)CC2)c2c(C)c(C(=O)Nc3cc(F)ccc3C)sc2n1`, the TR-FRET ratio is 2400 (active).

With `CC(=O)Nc1ccc(/C=N/NC(=O)c2cccs2)cc1`, the TR-FRET ratio was 1750.

Consider `C=CCO/N=C/C1=C(O)C(C(=O)OC)C(C)(C)CC1=O` (centres undefined), for which the TR-FRET ratio is 1870.

As to `Cc1ccccc1-c1n[nH]c(=S)n1C`, the TR-FRET ratio was 1660.

As to `CCN(CC)Cc1nc2sc(C)c(C)c2c(=O)[nH]1`, the TR-FRET ratio is 1970.

On to `O=C(C1CC1)N1N=C2CCCCC2C1(O)C(F)(F)F` (centres undefined), for which the TR-FRET ratio is 1750.

As to `COc1ccc(CCC(=O)OCC(=O)Nc2ccc(C)c(S(=O)(=O)N(C)C)c2)cc1`, the TR-FRET ratio was 1760.

As to `Cc1noc(C)c1COc1cccc(C(=O)Nc2cccnc2)c1`, the TR-FRET ratio is 1740.

`CC(C)CNC(=O)C(=O)Nc1ccc(N(C)C)cc1`: the TR-FRET ratio is 1880.

Regarding `Cc1ccc(OC(=O)CCC(=O)Nc2ccc(Br)cc2)cc1`, the TR-FRET ratio was 1980.

On to `CN1CCN(CC#CCC2(O)c3ccccc3-c3ccccc32)CC1`, for which the TR-FRET ratio was 1610.

In the case of `O=C(Nc1ccc([N+](=O)[O-])cc1)C1(c2ccccc2)CCOCC1`, the TR-FRET ratio was 1740.

With `CNC(=O)NC(=O)C(OC(=O)c1cccc(S(=O)(=O)N2CCCCC2)c1)c1ccccc1` (centres undefined), the TR-FRET ratio was 1550.

In the case of `O=C(CCN1C(=O)c2ccccc2C1=O)NNC(=O)c1ccc(Cl)cc1Cl`, the TR-FRET ratio is 2130.

For the compound `Cc1c(CN2CCCC(C(=O)c3cccc(Cl)c3)C2)c(=O)n(-c2ccccc2)n1C` (centres undefined), the TR-FRET ratio was 1510.

In the case of `O=S(=O)(NCc1ccccc1)c1ccc(S(=O)(=O)N2CCCC2)cc1`, the TR-FRET ratio was 1770.

Turning to `COC(=O)C(C)N=Cc1ccccc1` (centres undefined), the TR-FRET ratio was 1960.

As for `Cc1cccc(OCc2ccc(C(=O)Nc3ccc(F)cc3)cc2)c1`, the TR-FRET ratio is 1720.

Regarding `COc1ccc(C/C(C)=N/NC(=O)c2ccncc2)cc1`, the TR-FRET ratio is 1920.
